Data as given in PubChem BioAssay AID652042 (Broad Institute, 2013).
The campaign covered roughly 1,100 compounds. About 350 (32%) were called active. No rule for the calls is given here. A selection follows. Entries that show only a call come without a potency. Potency and affinity values are given separately.

Test: CEM21 lymphoblast cell cytotoxicity, dose response, cytotoxicity control for viral fusion inhibitor project, CellTiter-Glo luminescence, cherry-picked (AID 652042)
Conditions: CEM21 cells viability, CellTiter-Glo ATP luminescence, 24 h; series mostly up to 35 µM

| Structure (SMILES) | activity change, negative = cytotoxicity |
| --- | --- |
| CCC(C)(C)NC(=O)C(NS(=O)(=O)c1cccs1)c1ccccc1 (stereo not given) | inactive |
| CC(C)OCCCNc1ncnc2c1[nH]c1ccccc12 | inactive |
| CCOC(=O)/C=C1\Nc2ccccc2SC1=O | inactive |
| CCCCCn1c(C(C)NC(=O)CCC)nc2ccccc21 (stereo not given) | inactive |
| Cn1c(=O)n(-c2cccc(Cl)c2)c(=O)c2c3c(sc21)COC(C)(C)C3 | inactive |
| C=CCN([C@@H](CC(C)C)C(=O)OC)S(=O)(=O)N(CC=C)[C@@H](CC(C)C)C(=O)OC | inactive |
| CN1CCc2ccccc2Cc2[nH]c3ccccc3c2CC1 | inactive |
| Cc1sc2ncnc(N3CCN(S(=O)(=O)c4ccc(Br)cc4)CC3)c2c1C | inactive |
| Cc1cccc(NC(=O)C2CCN(S(=O)(=O)c3ccc4c(c3)OCCCO4)CC2)n1 | inactive |
| CCc1cccc(NC(=O)C2CCN(S(=O)(=O)c3ccc4c(c3)CC(C)N4C(C)=O)CC2)c1 (stereo not given) | inactive |
| Cc1ccc2nc(NC(=O)CCCC(=O)O)sc2c1 | inactive |
| Cc1ccc(Cn2nnnc2CN2CCC(c3nc4ccc(Cl)cc4[nH]3)CC2)cc1 | inactive |
| COc1ccc(CN2CCC(C)(Oc3ccc4c(c3)OCO4)C2)c2ccccc12 (stereo not given) | inactive |
| CCN(C[C@H]1N[C@@](CC)(C(=O)OC)[C@H]2C(=O)N(Cc3ccccc3)C(=O)[C@@H]12)C(=O)Nc1ccc(OC)cc1 | inactive |
| COC(=O)[C@@]1(C)[C@H]2C(=O)N(Cc3ccccc3)C(=O)[C@H]2[C@H]2CN=C(SCc3ccc(Cl)cc3)N21 | inactive |
| CCN1C(=O)[C@H]2[C@@H](c3ccc(C)cc3)N3C(=O)N(c4cccc(Cl)c4)C(=O)[C@@]3(CC)[C@H]2C1=O | inactive |
| CS(=O)(=O)N(Cc1ccc(Cl)cc1)c1ccc(C(=O)NCCSc2ccccn2)cc1 | inactive |
| CC(=O)c1c(C)[nH]c(C(=O)OCCCCN2C(=O)c3ccccc3C2=O)c1C | inactive |
| CCCC(=O)Nc1ccc2c(c1)OC[C@H](C)N(C(=O)CN(C)C)C[C@@H](C)[C@H](OC)CN(C)C2=O | inactive |
| CO[C@H]1CN(C)C(=O)c2ccc(NC(=O)C3CC3)cc2OC[C@@H](C)N(C(C)=O)C[C@@H]1C | inactive |
| CO[C@H]1CN(C)C(=O)c2cc(NC(=O)C3CCOCC3)ccc2OC[C@H](C)N(Cc2nccs2)C[C@H]1C | inactive |
| CO[C@H]1CN(C)C(=O)c2ccc(NC(=O)Nc3cccc(F)c3)cc2OC[C@@H](C)N(C(C)=O)C[C@H]1C | inactive |
| CCC(=O)Nc1ccc2c(c1)C(=O)N(C)C[C@@H](OC)[C@H](C)CN(C(=O)CC)[C@@H](C)CO2 | inactive |
| COCC(=O)N1C[C@@H](C)[C@H](OC)CN(C)C(=O)c2ccc(NC(=O)c3ccc(OC)cc3)cc2OC[C@@H]1C | inactive |
| CCN(CC)S(=O)(=O)c1ccc(N2CCCC2)c(NC(=O)Cc2cc(OC)c(OC)c(OC)c2)c1 | inactive |

| Structure (SMILES) | activity change, negative = cytotoxicity |
| --- | --- |
| O=C(c1cccc(S(=O)(=O)N2CCN(c3ccccc3)CC2)c1)N1CCCC(C(F)(F)F)C1 (stereo not given) | inactive |
| O=C1CCCCC1Sc1nnc(-c2ccc3c(c2)OCO3)o1 (stereo not given) | inactive |
| O=C(CN1C(=O)c2ccccc2S1(=O)=O)c1ccc2c(c1)OCCO2 | inactive |
| Cc1ccccc1S(=O)(=O)NC(=O)C1(C)CCN1C(=O)CCc1ccc(Cl)cc1Cl (stereo not given) | inactive |
| COc1ccc([C@@H]2[C@@H]3C(=O)N(C(C)(C)C)C(=O)[C@@H]3[C@]3(CC(C)C)C(=O)N(c4cccc(F)c4)C(=O)N23)cc1 | inactive |
| COc1ccc(-c2cc(C(=O)NNC(=S)NC(=O)c3c(-c4ccccc4)noc3C)[nH]n2)cc1 | inactive |
| Cc1onc(-c2ccccc2)c1C(=O)Nc1ccc(Br)cc1Cl | inactive |
| CC1(Cc2ccc(Cl)cc2)C(=O)Nc2ccc(S(=O)(=O)NC3CCCCC3)cc21 (stereo not given) | inactive |
| O=C(Nc1cccn(Cc2c(Cl)cccc2Cl)c1=O)c1ccc(Cl)cc1 | inactive |
| CCCCOc1ccc(S(=O)(=O)Nc2cccnc2)cc1 | inactive |
| CCCNC(=O)C[C@@H]1C[C@H]2c3cc(NC(=O)Cc4ccncc4)ccc3O[C@H]2[C@H](CO)O1 | inactive |
| COc1ccccc1S(=O)(=O)N[C@H]1CC[C@H](CC(=O)N2CCN(C)CC2)O[C@H]1CO | inactive |
| CC1CCN(S(=O)(=O)c2cc(C(=O)N3CCN(c4ccccc4)CC3)ccc2Br)CC1 | inactive |
| Cc1ccc(C2CC(=O)c3cnc(N4CCc5ccccc5C4)nc3C2)cc1 (stereo not given) | inactive |
| CN(C)Cc1cn(CC[C@@H]2CC[C@H](N)[C@H](CO)O2)nn1 | inactive |
| O=C(Cc1ccncc1)N[C@H]1CC[C@@H](CCn2cc(-c3ccccc3F)nn2)O[C@@H]1CO | inactive |
| CC[C@@]12C(=O)N(c3ccccc3)C(=O)N1[C@H](c1cccc(C)c1)[C@@H]1C(=O)N(Cc3ccccc3)C(=O)[C@@H]12 | inactive |
| CC(C)(C)NC(=O)C(c1ccccc1)N(Cc1cccs1)C(=O)c1csnn1 (stereo not given) | inactive |
| CC(C)(C)n1nnnc1C(c1cccs1)N(Cc1cccnc1)Cc1ccco1 (stereo not given) | inactive |
| COc1ccc(N2C(=O)N3[C@H](c4ccc(Cl)cc4)[C@@H]4C(=O)N(C5CCCCC5)C(=O)[C@@H]4[C@]3(C)C2=O)cc1 | inactive |
| CCn1ncc(C2=NOC(C(=O)Nc3ccc(C)cc3)C2)c1C (stereo not given) | inactive |
| c1csc(-c2csc3ncnc(NCCCN4CCOCC4)c23)c1 | inactive |
| O=C(C[C@@H]1C[C@@H]2c3cc(NC(=O)C4CCC4)ccc3O[C@@H]2[C@@H](CO)O1)NCC(F)(F)F | inactive |
| CCNC(=O)C[C@H]1CC[C@@H]2[C@@H](COc3ccc(NC(=O)Cc4cccs4)cc3C(=O)N2C)O1 | inactive |
| CS(=O)(=O)N1CCc2cc(-c3csc(NC(=O)Cc4cccs4)n3)ccc21 | inactive |
